This note sets out measurements from the supplement of paper PMC6555819.

Holding throughout (assay): PBM binding z-score (relative to random genomic background probes); higher = stronger binding; sequences stand for … in GC…GCGATTGACAGCGTAGAATGAAGG
Test [1] deals with FXR:RXRa (NR concentration 270 nM, RXRa partner concentration 90 nM). A digest of the protocol:
(§1)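 Probes were double-stranded and carried 34-nt variable regions with direct-repeat seeds, single-nucleotide variants, half-site ablations and random human genomic background sequences, printed on custom Agilent 4×180K protein-binding microarrays. Arrays were incubated 1 h with ligand-free nuclear receptor dimers in PBS pH 7.4, 2% milk, 0.02% Triton X-100, 1 mM DTT, 0.2 mg/mL BSA and 0.4 mg/ml salmon testes DNA. Antibodies against each partner (one per run) detected binding, and scanned fluorescence was regression-normalized. Binding z-scores use the random background probes as reference.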

The test system of test [2] is LXRa:RXRa (NR concentration 270 nM, RXRa partner concentration 90 nM). The method in brief: as §1
Test [3] concerns LXRa homodimer (NR concentration 270 nM). A digest of the protocol: as §1
For test [4], the system named is LXRb:RXRa (NR concentration 270 nM, RXRa partner concentration 90 nM). The method in brief:
as §1

For test [5], the system named is PPARa:RXRa (NR concentration 270 nM, RXRa partner concentration 90 nM). The method in brief:
as §1

Test [6] has as its system PPARg:RXRa (NR concentration 180 nM, RXRa partner concentration 90 nM). The method in brief: as §1
The subject of test [7] is PPARg:RXRa 270nM:90nM, anti-RXR (NR concentration 270 nM, RXRa partner concentration 90 nM). The method in brief:
as §1

The subject of test [8] is PPARg:RXRa 30nM:10nM, anti-RXR (NR concentration 30 nM, RXRa partner concentration 10 nM). A digest of the protocol:
as §1

Test [9] has as its system PPARg:RXRa 90nM:30nM, anti-RXR (NR concentration 90 nM, RXRa partner concentration 30 nM). The method in brief: as §1

CTATGTAGGTTAAGAGGGTCATTCAGTTTGAAAG: the PBM binding z-score in test [1] is 2.95; in [2], 3.05; in test [3] it was 1.07; in test [4], 2.93; in test [5], 4.89; in test [6] it was 5.88. For the same sequence, the results for the PBM binding z-score in [7], in test [8] and in [9] were 5.47, 2.95 and 4.99, respectively.
As to TCGAGTAGGTTACGGGGGCATGCAGGGATGAAGA, the PBM binding z-score in test [1] turned out to be 2.17; in test [2] it was 2.53; in [3], 0.37; in test [4], 4.94; in test [5] it was 4.27; in test [6], 6.15. The PBM binding z-score is 5.69 in test [7], 3.6 in test [8] and 4.99 in test [9].
For the sequence CCGAGTAGGTTACGAGGCGGCATTCAGTGCGAAT, the PBM binding z-score in [1] was -0.0338; in test [2], 0.596; in [3], -0.363; in test [4] it was -0.1; in [5], 1.06; in [6], 0.984. Also, the PBM binding z-score in test [7] is 1.28; in test [8], -0.404; in [9] it was 0.408.
As for TCGAGTAGGTTACGGGGGCATTCACGGATGAAGA, the PBM binding z-score in test [1] was found to be 2.41; in [2] it was 2.89; in test [3] it was 0.361; in [4] it was 4.92; in [5] it was 4.38; in test [6], 5.82. Further, the values for the PBM binding z-score in [7], in [8] and in [9] were 6.16, 3.37 and 5.06, respectively.
Turning to CCGAGTAGGTTACGAGGGGGCATTCCGTGCGAAT, the PBM binding z-score in [1] was 2.81; in test [2] it was 7.17; in [3], 1.62; in test [4], 6.21; in [5], 3.36; in [6], 1.77. Moreover, the PBM binding z-score was found to be 2.96 in test [7], 0.628 in [8] and 1.69 in test [9].
With TCGAGTAGGTTACGGGGGCATTCTGGGATGAAGA, the PBM binding z-score in test [1] is 2.21; in [2] it was 2.51; in [3], 0.493; in test [4] it was 5.03; in test [5] it was 4.23; in test [6], 6.17. Besides, the PBM binding z-score in test [7] was determined as 5.55; in test [8] it was 3.42; in test [9], 4.95.
For the sequence TCGAGTAGGTTACGGGGTCATTCAGGGATGAAGA, the PBM binding z-score in test [1] was determined as 6.23; in [2], 5.46; in [3], 1.76; in [4] it was 5.33; in test [5], 6.21; in test [6], 8.14. The PBM binding z-score in test [7] was 6.68; in test [8] it was 4.18; in test [9], 5.91.
In the case of CCGAGTAGGTTACGAGGGGGCAGTCAGTGCGAAT, the PBM binding z-score in [1] came to 2.18; in test [2] it was 6.39; in test [3], 0.422; in [4] it was 5.55; in [5] it was 3.14; in [6] it was 2.19. Further, the PBM binding z-score in test [7] turned out to be 3.18; in test [8], 0.853; in test [9], 2.04.
Take CTATGTAGGTTAAGGGGGTCACTCAGTTTGAAAG: the PBM binding z-score in test [1] amounted to 4.57; in test [2], 4.36; in test [3], 1.65; in test [4], 5.87; in [5], 5.91; in test [6], 8.64. For the same sequence, the PBM binding z-score in test [7] came out at 7.98; in [8], 6.23; in test [9], 8.19.
Consider TCGAGTAGGTTATGGGGGCATTCAGGGATGAAGA, for which the PBM binding z-score worked out at 1.82 in test [1]; 2.24 in [2]; 0.602 in test [3]; 4.74 in [4]; 3.71 in [5]; 4.86 in test [6]. Moreover, the PBM binding z-score came to 4.86 in test [7], 2.99 in test [8] and 4.23 in test [9].
As to CCGGGTAGGTTACGAGGGGGCATTCAGTGCGAAT, the PBM binding z-score in [1] was 2.48; in test [2], 7.2; in test [3], 1.5; in test [4], 6.39; in test [5], 3.54; in test [6], 1.6. Also, the figures for the PBM binding z-score in [7], in [8] and in test [9] were 2.96, 1.05 and 2.49, respectively.
With CCGAGTAGGTTAGGAGGGGGCATTCAGTGCGAAT, the PBM binding z-score in test [1] came out at 2.47; in test [2], 4.27; in [3], 1.19; in test [4] it was 5.24; in [5] it was 2.86; in test [6], 1.74. Besides, the results for the PBM binding z-score in [7], in [8] and in test [9] were 2.65, 1.44 and 2.24, respectively.
Regarding TCGAGTAGTTTACGGGGGCATTCAGGGATGAAGA, the PBM binding z-score in test [1] was determined as 1.17; in [2] it was 2.22; in test [3], 0.776; in [4], 4.38; in test [5], 2.69; in [6] it was 1.11. The figures for the PBM binding z-score in [7], in [8] and in test [9] were 2.83, 2.71 and 2.91, respectively.
As to TCGAGTAGGTTACGGGGCCATTCAGGGATGAAGA, the PBM binding z-score was 0.993 in test [1]; 0.505 in test [2]; -0.236 in test [3]; 0.939 in test [4]; 2.58 in test [5]; 3.24 in test [6]. Besides, the PBM binding z-score amounted to 3.52 in test [7], 1.65 in test [8] and 2.58 in [9].
On to TCGAGTAGGTTACGGGCGCATTCAGGGATGAAGA, for which the PBM binding z-score is 0.124 in [1]; 0.321 in [2]; -0.293 in test [3]; -0.159 in [4]; 1.4 in test [5]; 1.17 in [6]. The figures for the PBM binding z-score in test [7], in test [8] and in test [9] were 1.62, 1.11 and 1.36, respectively.
